Source: PubChem BioAssay AID1159580 (chemical genetic matrix, 2015)
Hit rate of the full screen: of about 5,500 compounds, about 2,000 (36%) were called active. About 18% were inconclusive and are not listed. Rule as the data show it: active = normalized growth mostly below about 0.91 (no sharp cut-off); inconclusive = no clear call, values can overlap the other calls; inactive = mostly above about 0.92. Some of the results follow.

Experiment: chemical genetic growth profiling, strain panel (AID 1159580);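 also: tested at 20 µM; growth read once vehicle control cultures reached saturation at 30 °C; 1 = growth at the plate median or of vehicle wells; lower values mean less growth of the strain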
Conditions: S. cerevisiae deletion strains, growth OD

Measured: normalized growth

CN1CC(O)C(O)C(O)C1CO (stereo not drawn)
inactive: locus YAL040C, strain CLN3, stronger effect = lower value 1 | locus YCL061C, strain MRC1 (second series), stronger effect = lower value 1 | locus YDR363W, strain ESC2, stronger effect = lower value 0.997 | locus YER002W, strain NOP16, stronger effect = lower value 1.01 | locus YGR078C, strain PAC10, stronger effect = lower value 1.01 | locus YMR307W, strain GAS1, stronger effect = lower value 0.998 | locus YNL128W, strain TEP1, stronger effect = lower value 0.975 | locus YNL153C, strain GIM3, stronger effect = lower value 1.01 | locus YNL175C, strain NOP13, stronger effect = lower value 0.992 | locus YNL197C, strain WHI3, stronger effect = lower value 1 | locus YNL224C, strain SQS1, stronger effect = lower value 0.992 | locus YOR083W, strain WHI5 (second series), stronger effect = lower value 1 | locus YPL241C, strain CIN2, stronger effect = lower value 1.01
